{"source": "the supplement of paper PMC8728848", "binders": {"B1": {"name": "Thrombomodulin Lectin (Mus musculus) (protein)", "chain": "LSALAKLQPTGSQCVEHECFALFQGPATFLDASQACQRLQGHLMTVRSSVAADVISLLLSQSSMDLGPWIGLQLPQGCDDPVHLGPLRGFQWVTGDNHTSYSRWARPNDQTAPLCGPLCVTVSTATEAAPGEPAWEEKPCETETQGFLCEFYFTASCRVDPIPVREDTKEEEGAGEPPVSPTPGSPTGPPSARPVLDEPRVPITQNPCPPLKECPPCAAPDLEGGPSVFIFPPKIKDVLMISLSPMVTCVVVDVSEDDPDVQISWFVNNVEVHTAQTQTHREDYNSTLRVVSALPIQHQDWMSGKAFACAVNNRALPSPIEKTISKPRGPVRAPQVYVLPPPAEEMTKKEFSLTCMITGFLPAEIAVDWTSNGRTEQNYKNTATVLDSDGSYFMYSKLRVQKSTWERGSLFACSVVHEGLHNHLTTKTISRSLGK"}}, "assay_in_all_cases": "glycan array binding signal (z-score within array); higher = stronger binding", "settings_in_all_cases": "glycan notation: IUPAC condensed, linker removed", "key": {"[1]": {"biological_target": "GlcNAc(a1-3)Gal(b1-4)GlcNAc", "in_short": "(§1)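 Glycan array binding is given as a within-array Z-score, which can be read as non-binding when negative. The arrays, 3228 of them, came from the Consortium for Functional Glycomics database and were retained only where the protein sequence was available. Z-scores were averaged across arrays of the same protein sequence at different concentrations or buffers and across linkers.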"}, "[2]": {"biological_target": "GlcNAc(a1-4)Gal(b1-4)GlcNAc(b1-3)Gal(b1-4)[Fuc(a1-3)]GlcNAc(b1-3)Gal(b1-4)[Fuc(a1-3)]GlcNAc", "in_short": "as §1"}, "[3]": {"biological_target": "GlcNAc(a1-6)Gal(b1-4)GlcNAc", "in_short": "as §1"}, "[4]": {"biological_target": "GlcNAc(b1-2)Man(a1-3)[GlcNAc(b1-2)Man(a1-6)]Man(b1-4)GlcNAc(b1-4)[Fuc(a1-6)]GlcNAc", "in_short": "as §1"}, "[5]": {"biological_target": "GlcNAc(b1-3)Gal(b1-4)GlcNAc(b1-3)Gal(b1-4)GlcNAc", "in_short": "as §1"}, "[6]": {"biological_target": "GlcNAc(b1-3)Gal(b1-4)GlcNAc(b1-3)Gal(b1-4)GlcNAc(b1-2)[GlcNAc(b1-3)Gal(b1-4)GlcNAc(b1-3)Gal(b1-4)GlcNAc(b1-6)]Man(a1-6)[GlcNAc(b1-3)Gal(b1-4)GlcNAc(b1-3)Gal(b1-4)GlcNAc(b1-2)Man(a1-3)]Man(b1-4)GlcNAc(b1-4)[Fuc(a1-6)]GlcNAc", "in_short": "as §1"}, "[7]": {"biological_target": "GlcNAc(b1-3)Gal(b1-4)GlcNAc(b1-3)Gal(b1-4)GlcNAc(b1-3)Gal(b1-4)GlcNAc(b1-3)Gal(b1-4)GlcNAc(b1-2)Man(a1-3)[GlcNAc(b1-3)Gal(b1-4)GlcNAc(b1-3)Gal(b1-4)GlcNAc(b1-3)Gal(b1-4)GlcNAc(b1-3)Gal(b1-4)GlcNAc(b1-2)Man(a1-6)]Man(b1-4)GlcNAc(b1-4)GlcNAc", "in_short": "as §1"}, "[8]": {"biological_target": "GlcNAc(b1-4)GlcNAc(b1-4)GlcNAc(b1-4)GlcNAc(b1-4)GlcNAc", "in_short": "as §1"}, "[9]": {"biological_target": "GlcNAc(b1-4)GlcNAc(b1-4)GlcNAc(b1-4)GlcNAc(b1-4)GlcNAc(b1-4)GlcNAc", "in_short": "as §1"}, "[10]": {"biological_target": "GlcNAc6S(b1-3)Gal(b1-4)GlcNAc", "in_short": "as §1"}, "[11]": {"biological_target": "Man(a1-2)Man(a1-2)Man(a1-3)Man", "in_short": "as §1"}, "[12]": {"biological_target": "Neu5Ac(a2-3)Gal(b1-3)GlcNAc(b1-2)[Neu5Ac(a2-3)Gal(b1-3)GlcNAc(b1-4)]Man(a1-6)[Neu5Ac(a2-3)Gal(b1-3)GlcNAc(b1-2)Man(a1-3)]Man(b1-4)GlcNAc(b1-4)GlcNAc", "in_short": "as §1"}, "[13]": {"biological_target": "Neu5Ac(a2-3)Gal(b1-3)GlcNAc(b1-3)Gal(b1-3)GlcNAc", "in_short": "as §1"}, "[14]": {"biological_target": "Neu5Ac(a2-3)Gal(b1-4)GlcNAc(b1-2)Man", "in_short": "as §1"}, "[15]": {"biological_target": "Neu5Ac(a2-3)[GalNAc(b1-4)]Gal(b1-4)GlcNAc(b1-3)GalNAc", "in_short": "as §1"}, "[16]": {"biological_target": "Neu5Ac(a2-6)Gal(b1-4)GlcNAc(b1-2)Man(a1-3)[Man(a1-6)]Man(b1-4)GlcNAc(b1-4)GlcNAc", "in_short": "as §1"}, "[17]": {"biological_target": "Neu5Ac(a2-6)Gal(b1-4)GlcNAc(b1-2)Man(a1-3)[Neu5Ac(a2-3)Gal(b1-4)GlcNAc(b1-2)Man(a1-6)]Man(b1-4)GlcNAc(b1-4)GlcNAc", "in_short": "as §1"}, "[18]": {"biological_target": "Neu5Ac(a2-6)Gal(b1-4)GlcNAc(b1-2)[Neu5Ac(a2-6)Gal(b1-4)GlcNAc(b1-6)]Man(a1-6)[Neu5Ac(a2-6)Gal(b1-4)GlcNAc(b1-2)Man(a1-3)][GlcNAc(b1-4)]Man(b1-4)GlcNAc(b1-4)GlcNAc", "in_short": "as §1"}, "[19]": {"biological_target": "Neu5Ac(a2-6)GalNAc(b1-4)GlcNAc", "in_short": "as §1"}, "[20]": {"biological_target": "Neu5Ac(a2-8)Neu5Ac(a2-3)Gal(b1-3)GalNAc(b1-4)[Neu5Ac(a2-3)]Gal(b1-4)Glc", "in_short": "as §1"}, "[21]": {"biological_target": "Neu5Ac(a2-8)Neu5Ac(a2-3)Gal(b1-3)GalNAc(b1-4)[Neu5Ac(a2-8)Neu5Ac(a2-3)]Gal(b1-4)Glc", "in_short": "as §1"}, "[22]": {"biological_target": "Neu5Ac(a2-8)Neu5Ac(a2-3)[Gal(b1-3)GalNAc(b1-4)]Gal(b1-4)Glc", "in_short": "as §1"}, "[23]": {"biological_target": "Neu5Ac(a2-8)Neu5Ac(a2-8)Neu5Ac(a2-3)Gal(b1-4)Glc", "in_short": "as §1"}, "Neu5Ac(b2-6)GalNAc": {"biological_target": "Neu5Ac(b2-6)GalNAc", "in_short": "as §1"}, "[24]": {"biological_target": "Neu5Gc(a2-3)Gal(b1-3)GlcNAc", "in_short": "as §1"}}, "note": "Only a selection was taken, and the strongest signals are over-represented in it overall.", "data": [{"binder": "B1", "values": [{"measurement": "glycan array binding signal (z-score)", "setting": "[1]", "result": -1.21}, {"measurement": "glycan array binding signal (z-score)", "setting": "[2]", "result": 0.73}, {"measurement": "glycan array binding signal (z-score)", "setting": "[3]", "result": 1.09}, {"measurement": "glycan array binding signal (z-score)", "setting": "[4]", "result": -0.281}, {"measurement": "glycan array binding signal (z-score)", "setting": "[5]", "result": -0.268}, {"measurement": "glycan array binding signal (z-score)", "setting": "[6]", "result": 2.07}, {"measurement": "glycan array binding signal (z-score)", "setting": "[7]", "result": 0.151}, {"measurement": "glycan array binding signal (z-score)", "setting": "[8]", "result": -1.3}, {"measurement": "glycan array binding signal (z-score)", "setting": "[9]", "result": 1.17}, {"measurement": "glycan array binding signal (z-score)", "setting": "[10]", "result": 0.319}, {"measurement": "glycan array binding signal (z-score)", "setting": "[11]", "result": -0.544}, {"measurement": "glycan array binding signal (z-score)", "setting": "[12]", "result": 0.153}, {"measurement": "glycan array binding signal (z-score)", "setting": "[13]", "result": -1.59}, {"measurement": "glycan array binding signal (z-score)", "setting": "[14]", "result": -1.13}, {"measurement": "glycan array binding signal (z-score)", "setting": "[15]", "result": 2.15}, {"measurement": "glycan array binding signal (z-score)", "setting": "[16]", "result": 2.04}, {"measurement": "glycan array binding signal (z-score)", "setting": "[17]", "result": -0.553}, {"measurement": "glycan array binding signal (z-score)", "setting": "[18]", "result": 0.307}, {"measurement": "glycan array binding signal (z-score)", "setting": "[19]", "result": -1.18}, {"measurement": "glycan array binding signal (z-score)", "setting": "[20]", "result": 1.68}, {"measurement": "glycan array binding signal (z-score)", "setting": "[21]", "result": -0.913}, {"measurement": "glycan array binding signal (z-score)", "setting": "[22]", "result": 0.046}, {"measurement": "glycan array binding signal (z-score)", "setting": "[23]", "result": 3.06}, {"measurement": "glycan array binding signal (z-score)", "setting": "Neu5Ac(b2-6)GalNAc", "result": 1.37}, {"measurement": "glycan array binding signal (z-score)", "setting": "[24]", "result": -0.635}]}]}
